Screening data deposited in PubChem by Broad Institute.
An excerpt weighted towards active compounds, which were near 4% of everything screened.
DENV2 CPE: inhibitors of DENV2 cytopathic effect, primary screen, cell-based, plate reader, single concentration. DENV2-infected cells, cytopathic effect rescue. CPE inhibition, % at 9.99 µM. 1.7% of 350,000 active. AID 651640, 2012; in the data active = CPE inhibition above about 20%, passing the limit was not always enough; inconclusive = no clear call, values can overlap the other calls; tested in BHK-21 cells;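 note: 0% = median of neutral control wells and 100% = median of positive control wells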
MLL AF4-AF9 inh: inhibitors of AF4 peptide binding to AF9, primary screen, biochemical, AlphaScreen, biotin-AF4 peptide, FLAG-AF9, single point; Protein AF-9 (Homo sapiens), P42568; inhibition, % at 10 µM; 0.47% of 350,000 active;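 active = every replicate reaching a set inhibition limit, whatever the replicate mean, cut at about 25% in these data; inconclusive = mean inhibition reaches that limit but some replicates miss it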;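 note: 0% = plate neutral control median and 100% = total signal loss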
FGF22 binding: binders of human FGF22 protein, primary screen, FGF22 synaptogenesis inhibitor project, biophysical, thermal shift, single point; activity (Tm shift, normalised), % at 9.99 µM; Fibroblast growth factor 22 (Homo sapiens), Q9HCT0; 1.5% of 340,000 active; recombinant FGF22 thermal shift, SYPRO orange fluorescence; percent of sucrose octasulfate shift, DMSO zero;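 active = mean Tm shift, scaled 0 neutral to 100 positive control, at about 1.3% or above, every replicate too, limit read from the data; inconclusive = no clear call, values can overlap the other calls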
Target sequence (Q9HCT0 whole entry, looked up): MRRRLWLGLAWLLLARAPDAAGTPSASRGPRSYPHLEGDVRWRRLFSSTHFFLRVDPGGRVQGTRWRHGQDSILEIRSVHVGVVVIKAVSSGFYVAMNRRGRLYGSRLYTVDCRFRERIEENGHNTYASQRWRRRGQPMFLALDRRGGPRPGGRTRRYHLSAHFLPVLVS
ERAP1 inh: human ERAP1 aminopeptidase inhibitors, primary screen, biochemical, single point, plate reader | Endoplasmic reticulum aminopeptidase 1 (Homo sapiens), Q9NZ08 | recombinant ERAP1, Leu-AMC fluorescence, 60 min | inhibition, % at 10.7 µM | 0.15% of 340,000 active | AID 652197, 2013;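 active = mean replicate inhibition of at least 30%, or all replicates individually reaching that 30% level; inactive = mean below 30% and not every replicate reaching it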;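 note: 0% = neutral control wells and 100% = L-leucinethiol positive control wells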
RAD52 inh: RAD52 DNA annealing inhibitors, primary screen, biochemical, FRET, single point, set 2; DNA repair protein RAD52 homolog (Homo sapiens), P43351; recombinant RAD52 DNA annealing, FRET fluorescence; inhibition, % at 18.7 µM; 0.46% of 360,000 active;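 active = every replicate showing at least 50% inhibition; inconclusive = mean inhibition at least 50% but not in every replicate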
Target sequence (P43351 whole entry, looked up): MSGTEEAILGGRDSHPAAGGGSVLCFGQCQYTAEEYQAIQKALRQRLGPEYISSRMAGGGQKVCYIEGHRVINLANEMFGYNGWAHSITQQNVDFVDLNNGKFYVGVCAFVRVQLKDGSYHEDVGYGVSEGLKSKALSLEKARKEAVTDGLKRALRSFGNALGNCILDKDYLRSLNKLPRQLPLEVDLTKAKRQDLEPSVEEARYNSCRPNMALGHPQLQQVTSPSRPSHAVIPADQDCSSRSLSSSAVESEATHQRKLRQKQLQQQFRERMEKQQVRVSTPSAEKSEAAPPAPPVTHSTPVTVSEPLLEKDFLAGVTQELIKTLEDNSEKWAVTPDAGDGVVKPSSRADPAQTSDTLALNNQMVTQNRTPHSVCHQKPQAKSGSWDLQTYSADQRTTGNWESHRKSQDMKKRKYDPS
* marks the source's active call; other numbers are inactive results; u = inconclusive; x = not tested or not shown; ! = a repeat was not active.

SMILES | DENV2 CPE | MLL AF4-AF9 inh | FGF22 binding | ERAP1 inh | RAD52 inh
N#C/C(=C/c1cccn1-c1cccc(C(=O)O)c1)c1ccc(Cl)cc1 | 1 | -2 | 44* | 0 | -30
O=C(Cc1cn(Cc2ccccc2)c2ccccc12)Nc1ccc(Oc2cccnc2)cc1 | 49* | x | 0 | 1 | -11
C[C@H](CO)N1C[C@H](C)[C@H](CN(C)C(=O)Nc2ccc3c(c2)OCO3)Oc2ccc(N(C)C)cc2C1=O | 3 | 4 | -1 | -2 | 1
CN(C)c1ccc(CC(=O)N2CCCC(c3cc(C(=O)Nc4ccc(F)c(Cl)c4)no3)C2)cc1 (centres undefined) | 33* | 4 | 0 | -3 | -21
COc1ccc(NC(=O)Nc2ccc3c(c2)[C@@H]2C[C@H](CC(=O)N4CCN(C)CC4)O[C@@H](CO)[C@@H]2O3)cc1 | 0 | 8 | 0 | 0 | 23
CCOC(=O)c1cc(S(=O)(=O)N2CCc3ccccc32)cn1C | 39* | -1 | 0 | -1 | -5
CO[C@@H]1CN(C)C(=O)c2ccc(NC(=O)c3cc(C)on3)cc2OC[C@H](C)N(C)C[C@H]1C | 0 | -2 | 0 | -1 | 8
C[C@H](CO)N1C[C@H](C)[C@H](CN(C)Cc2ccccc2F)Oc2cc(C#CC3CC3)ccc2S1(=O)=O | -1 | x | 0 | x | 1
COc1ccc(NC(=O)N(C)C[C@H]2Oc3c(NC(=O)CCCCCC(=O)Nc4ccccc4N)cccc3C(=O)N([C@@H](C)CO)C[C@@H]2C)cc1 | 30* | 2 | 0 | -1 | 2
Cc1noc(C)c1NC(=O)Nc1ccc2c(c1)CC(=O)N([C@H](C)CO)C[C@H](C)[C@H](CN(C)Cc1ccc3c(c1)OCO3)O2 | -11 | -2 | 0 | -1 | 2
Cc1ccc(-c2ccc(/C=C3/NC(=O)NC3=O)o2)cc1[N+](=O)[O-] | 0 | -2 | 0 | -1 | -20
O=C(C[C@H]1C[C@H]2c3cc(NS(=O)(=O)c4ccccc4)ccc3O[C@H]2[C@@H](CO)O1)NCC1CC1 | -1 | 0 | -1 | -3 | 4
COc1ccc(NC(=O)N(C)C[C@H]2Oc3ccc(NC(=O)Nc4ccc5c(c4)OCO5)cc3CC(=O)N([C@@H](C)CO)C[C@@H]2C)cc1 | -11 | x | 0 | x | x
C[C@H](CO)N1C[C@H](C)[C@@H](CN(C)C(=O)Nc2ccc(C(F)(F)F)cc2)OCCCC[C@H](C)Oc2ccc(NS(=O)(=O)c3ccccc3)cc2C1=O | 41* | -6 | 0 | -5 | -55
C[C@@H]1CN([C@@H](C)CO)C(=O)Cc2cc(NS(=O)(=O)c3ccc(Cl)cc3)ccc2O[C@H]1CN(C)Cc1ccc(C(=O)O)cc1 | 10 | -6 | 0 | 2 | 0
COc1cccc(CNC(=O)C[C@H]2CC[C@@H]3[C@H](COc4ccc(NC(C)=O)cc4C(=O)N3C)O2)c1 | 1 | x | 0 | x | x
CC1CC(C)(C)NC(=S)N1CC(=O)NCc1ccc(F)cc1 (centres undefined) | 0 | -2 | 0 | -3 | -13
OC[C@@H]1[C@H](c2ccccc2)C2(CN(Cc3cccnc3)C2)N1Cc1ccncc1 | 20* | 4 | 0 | 0 | -6
CCC(=O)N(C)C[C@H]1Oc2ncc(C#Cc3ccncc3)cc2C(=O)N([C@H](C)CO)C[C@H]1C | -6 | -14 | 0 | 76* | -8
Cc1ccc(S(=O)(=O)Nc2cccc3c2O[C@@H](CN(C)C(=O)Nc2ccc4c(c2)OCO4)[C@@H](C)CN([C@H](C)CO)C3=O)cc1 | 22* | 7 | -1 | 0 | -6
COc1ccc(S(=O)(=O)N2CCCCN3[C@H](CO)[C@@H](c4ccc(C5=CCCC5)cc4)[C@@H]3C2)cc1 | -11 | 3 | 0 | -1 | -76
CCS(=O)(=O)N1N=C(c2cccc(NS(C)(=O)=O)c2)CC1c1ccccc1 (centres undefined) | -2 | -8 | 0 | 1 | -120
CCCC(=O)Nc1ccc2c(c1)C(=O)N(C)[C@H]1CC[C@@H](CC(=O)O)O[C@H]1CO2 | 0 | -3 | -1 | 0 | 5
Cc1ccc(S(=O)(=O)Nc2ccc3c(c2)C(=O)N([C@@H](C)CO)C[C@@H](C)[C@@H](CN(C)CC2CC2)OCCCC[C@@H](C)O3)cc1 | 63*! | 3 | 0 | -16 | 29
CN(C)CCCNC(=O)c1ccc(Oc2ccccc2)cc1 | -2 | 13 | 44* | -1 | 17
SMILES | DENV2 CPE | MLL AF4-AF9 inh | FGF22 binding | ERAP1 inh | RAD52 inh
CN1CCN(C(=O)CCN2C(=O)S/C(=C/c3ccc(Cl)cc3)C2=O)CC1 | 12 | 1 | 43* | -3 | -3
COc1ccc(NC(=O)Nc2ccc3c(c2)C(=O)N([C@@H](C)CO)C[C@H](C)[C@@H](CN(C)Cc2ccc(C(F)(F)F)cc2)OCCCC[C@@H](C)O3)cc1 | -13 | -1 | 1 | -1 | -63
COc1ccc(NC(=O)N(C)C[C@H]2OCCCC[C@H](C)Oc3ccc(NC(=O)c4ccncc4)cc3C(=O)N([C@@H](C)CO)C[C@@H]2C)cc1 | 49* | x | 0 | x | x
COc1ccc(C(=O)/C=C/C(=O)N(Cc2ccccc2)C(C(=O)NC2CCCCC2)c2ccncc2)c(O)c1 (centres undefined) | 41* | -15 | 0 | -1 | 6
N#Cc1ccc(OCC(=O)N/N=C(\CCC(=O)O)c2cccs2)cc1 | -4 | 3 | 43* | 0 | -12
O=C(C1CCCC1)N1CC(=O)N2[C@@H](CO)[C@H](c3ccc(-c4ccccc4F)cc3)[C@@H]2C1 | 5 | 1 | x | 4 | -23
COc1ccc(C=NNC(=S)NN=Cc2ccc(OC)c(OC)c2)cc1OC | -1 | 5 | 0 | 2 | -19
O=C(C[C@H]1CC[C@H](NS(=O)(=O)c2ccccc2)[C@H](CO)O1)N1CCN(c2ccccc2)CC1 | 6 | -2 | 0 | -1 | 1
CN(C[C@H](Cc1ccccc1)N(C[C@@H](CC1CCCCC1)N(CCc1ccccc1)N=O)N=O)N=O | 57* | x | 0 | 1 | -18
CCO[C@@H]1OC(C(=O)NCc2nc3ccccc3[nH]2)=C[C@H](c2coc3ccccc3c2=O)[C@H]1CCCO | 50* | -3 | 0 | -3 | -42
N#C[C@H]1[C@@H](c2ccccc2C2=CCCCC2)[C@@H](CO)N1C(=O)NC1CCCC1 | 22* | 0 | 0 | -1 | 15
COCCCN=C1NN=C(c2cc(C)n(Cc3ccccc3Cl)c2C)CS1 | 0 | 8 | 43* | -2 | -14
O=C(O)Cn1cnc2sc3c(c2c1=O)CCCC3 | 6 | 0 | 0 | 1 | -8
Cc1cc(=O)oc2cc(OCC(=O)Nc3ccccc3C(N)=O)c(Cl)cc12 | -2 | 2 | 43* | 0 | -6
CCS(=O)(=O)N1CC2(C1)[C@H](c1ccccc1)[C@@H](CO)N2Cc1ccccn1 | -1 | 0 | 0 | -3 | -25
